# Many of the other results were omitted from the sample, so hits are more common in it than they were.
# ER stress death: ER stress cell death inhibition | CSM14.1 thapsigargin ER stress survival, ATP luminescence | relative survival (cellular ATP), % at 15 µg/mL (by protocol) | 0.33% of 48,000 active | AID 1010;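 active means survival measured by cellular ATP above 50% at 15 µg/ml in the first screen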;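 further: cell death triggered by about 15 µM thapsigargin; ATP read 24 h after thapsigargin was added; plate controls were thapsigargin with DMSO for no effect and DMSO without thapsigargin for full effect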
# The depositor's hits bear a star.
SMILES,ER stress death
CCOC(=O)/C(C(C)=O)=C(\C=C\N(C)C)N(C)C,-7
Cc1ccc(N(Cc2ccc(C(=O)NC3CCCC3)cc2)S(C)(=O)=O)cc1C,8
COc1cccc(-n2c(/C=C/c3c(C)[nH]c4ccccc34)nc3ccccc3c2=O)c1,1
Cn1cc(/C=C/c2nc3ccccc3c(=O)n2-c2ccc([N+](=O)[O-])cc2)c2ccccc21,6
Cc1cc(NC(=O)c2ccc(-c3ccc(Cl)cc3)o2)ccc1NC(=O)c1ccco1,62*
COc1ccc2c(c1)C(C)CC(C)(C)N2C(=O)c1sc2cc([N+](=O)[O-])ccc2c1Cl (stereo not given),2
O=C1CC(c2ccc3c(c2)OCO3)CC2=C1C(c1ccc(C(F)(F)F)cc1)Nc1ccccc1N2 (stereo not given),122*
COc1ccc(CC(=O)N2CCN(c3cccc(Cl)c3)CC2)cc1OC,7
O=C(CN1CC[n+]2c(-c3cccs3)csc21)c1ccccc1,59*
O=C(c1cccc(Cl)c1)N1CCN(c2cccc(Cl)c2)CC1,8
COc1cccc(CN2CCN(C(=O)c3ccc(-c4ccccc4)cc3)CC2)c1,93*
Cc1ccc(NC(=O)CC2SC(=Nc3ccccc3)N(c3ccccc3)C2=O)cc1 (stereo not given),-1
COc1cc(OC)c([N+](=O)[O-])cc1/C=C1/C(C)=C(C#N)c2nc(N)c(C#N)c(C)c21,4
COc1cc(OC)c(OC)cc1CN1CCN(C(=O)c2ccc(OC)c(OC)c2)CC1,2
COc1cccc(C2/C(=C(\O)c3ccccc3)C(=O)C(=O)N2c2cccnc2)c1 (stereo not given),2
COc1ccc(CN2CCN(C(=O)c3ccccc3)CC2)c(OC)c1OC,1
Cc1cc(C)nc(SCC(O)COCc2ccccc2)n1 (stereo not given),1
COc1ccc(N(Cc2ccc(C(=O)NC3CCCC3)cc2)S(=O)(=O)c2ccccc2)cc1,2
O=C(Nc1ccccc1C(F)(F)F)c1cc(I)ccc1Cl,-1
Cc1ccc(C(=O)N2CCN(Cc3ccccc3)CC2)cc1,1
COc1ccc(C2CC(=O)C3=C(C2)Nc2ccccc2NC3c2ccc(C)c([N+](=O)[O-])c2)cc1OC (stereo not given),4
Cc1ccc(C2CC(C(F)(F)F)n3ncc(C(=O)N(Cc4ccccc4)Cc4ccccc4)c3N2)cc1 (stereo not given),4
CC(C)(C)C(=O)/C=C(\N)COc1ccccc1,1
O=C(O)/C=C/C(=O)Nc1ccc(-c2ccc(NC(=O)/C=C/C(=O)O)cc2)cc1,-3
Cc1sc(NC(=O)C2C3C=CC(C3)C2C(=O)O)c(C(N)=O)c1C (stereo not given),1
SMILES,ER stress death
COc1ccc(C2Nc3ccccc3NC3=C2C(=O)CC(c2ccc(Cl)cc2)C3)cc1 (stereo not given),8
O=C(C(c1ccccc1)c1ccccc1)N1CCN(Cc2ccccc2[N+](=O)[O-])CC1,92*
COc1cc(Cl)cc(/C=N/NC(=O)/C(=C\c2ccc3c(c2)OCO3)NC(=O)c2ccccc2)c1O,5
CC(=O)NC(c1ccc2c(c1)OCO2)c1ccc2cccnc2c1O (stereo not given),77*
COC(=O)c1ccccc1NC(=O)COc1ccc(Cl)cc1C,-1
COc1ccc(C2CC(=O)C3=C(C2)Nc2ccccc2NC3c2ccccc2C)cc1 (stereo not given),99*
CCOc1ccccc1C(=O)N/N=C/c1cn(-c2ccccc2)nc1-c1ccc(OC)cc1,8
CCn1c2ccccc2c2cc(CN3CCN(Cc4ccccc4OC)CC3)ccc21,-2
NC(=O)c1ccc(NC(=O)NCCCCCCNC(=O)Nc2ccc(C(N)=O)cc2)cc1,1
C(=NNc1cc(N2CCOCC2)nc(N2CCOCC2)n1)c1cccs1,4
COc1cc(OC)cc(C(=O)N2CCN(Cc3ccccn3)CC2)c1,0
COc1ccc2ccccc2c1-c1nnc2ccc3ccccc3n12,7
CCn1c2ccccc2c2cc(CN3CCN(C(=O)CC(C)C)CC3)ccc21,63*
COc1ccc(CNCc2ccccn2)cc1OC,10
COc1ccc(C2CC(=O)C3=C(C2)Nc2ccccc2NC3c2ccccc2C)cc1OC (stereo not given),11
COc1ccc(-n2c(O)c(C=Nc3cccc(F)c3)c(=O)[nH]c2=O)cc1,3
CC1CC(Nc2ccccc2)c2ccccc2N1C(=O)c1cccc(Br)c1 (stereo not given),6
O=C(NNC(=O)c1sc2ccccc2c1Cl)Nc1cccc(Cl)c1,8
Cc1cccc(C(=O)N2c3ccc([N+](=O)[O-])cc3-c3c(ssc3=S)C2(C)C)c1,4
O=C(NCCc1ccccc1)C1C(c2ccccc2)=C1c1ccccc1,7
CCC(Oc1ccccc1)C(=O)N1CCN(C(c2ccccc2)c2ccccc2)CC1 (stereo not given),47
CCOc1cc(C2Nc3ccccc3NC3=C2C(=O)CC(c2ccc(OC)cc2)C3)cc(Cl)c1O (stereo not given),112*
COc1ccc(/C(C)=N/NC(=O)c2cccc(Cl)c2)c(OC)c1,-6
CSc1ccc(C2Nc3ccccc3NC3=C2C(=O)CC(c2ccc4c(c2)OCO4)C3)cc1 (stereo not given),-3
O=C1NC(=S)N/C1=C/c1ccc(-c2ccc(Cl)cc2)o1,12
SMILES,ER stress death
O=C(CSc1nc2ccc(NC(=O)c3ccc(Cl)cc3Cl)cc2s1)Nc1ccccc1,3
Cc1sc2nc(-c3ccc(C(C)C)cc3)[nH]c(=O)c2c1C,8
Cc1nnc(C)n1/N=C/c1ccc(O)c(O)c1,-3
Cc1cc(C)cc(N=CC2=C(O)CC(c3ccccc3)CC2=O)c1 (stereo not given),5
Cc1ccc(N2CC(C(=O)OCC(=O)c3ccc(Br)cc3)CC2=O)c(C)c1 (stereo not given),8
CCn1c2ccccc2c2cc(CN3CCN(Cc4cc(OC)c(OC)cc4OC)CC3)ccc21,-6
Cc1cc(Cl)cc(C)c1OCCCCCCn1ccnc1,55*
CCOC(=O)c1c(NC(=O)c2cccc(F)c2)sc2c1CCC2,2
O=C(c1ccc(F)cc1)N1CCN(Cc2ccc(Cl)cc2)CC1,6
CCOc1ccccc1NC(=O)c1c(NC(=O)c2ccc(C)cc2)sc2c1CCCC2,6
COc1ccc(N(Cc2ccc(C(=O)NC3CCCCC3)cc2)S(=O)(=O)c2ccccc2)cc1,9
CCOc1ccc(-c2nnc(-c3ccc4c(c3)OCO4)o2)cc1,8
COc1ccc2ccccc2c1-c1nnc2ccc(C(F)(F)F)cn12,60*
COc1cccc(CN2CCN(C(=O)C(c3ccccc3)c3ccccc3)CC2)c1OC,10
CCn1c2ccccc2c2cc(CN3CCN(C(=O)c4ccncc4)CC3)ccc21,17
O=C1C=C(Nc2ccccc2C(=O)O)CC(c2ccccc2)C1 (stereo not given),12
O=c1c2cc3c(=O)n(-c4ccc(S)cc4)c(=O)c3cc2c(=O)n1-c1ccc(S)cc1,10
Cc1nnc(SCC(=O)N2c3ccccc3C(C)(c3ccc(Br)cc3)CC2(C)C)s1 (stereo not given),-2
COc1ccc(C(=O)N2CCN(Cc3cccc(Oc4ccccc4)c3)CC2)cc1OC,53*
O=C(CC1SC(=Nc2ccccc2)N(c2ccccc2)C1=O)Nc1ccc(F)cc1 (stereo not given),2
COc1ccc(C(=O)N2CCN(Cc3cccc(Cl)c3)CC2)cc1,5
COc1ccc(/C=N/OCC(=O)N2CCN(C(c3ccccc3)c3ccccc3)CC2)cc1OC,116*
O=C1CC(c2ccccc2)CC2=C1C(c1ccc(F)cc1)Nc1ccccc1N2 (stereo not given),8
COc1ccc(/C=C2\C(=O)NC(=S)N(c3cccc(Br)c3)C2=O)c(OC)c1,7
CN=C(Nc1ccc(Cl)c(Cl)c1)SC1CC(=O)N(c2cccc(OC)c2)C1=O (stereo not given),-2
Cc1c(-c2cccs2)nc2ccccc2c1C(=O)O,-3
CCOc1ccccc1NC(=O)c1c(NC(=O)c2ccccc2F)sc2c1CCCCC2,12
Clc1ccccc1-c1ccc(/C=N/Nc2nc(N3CCOCC3)nc(N3CCOCC3)n2)o1,16
O=C(CC1SC(=Nc2ccccc2)N(c2ccccc2)C1=O)Nc1ccccc1C(F)(F)F (stereo not given),65*

# Screening results: PubChem BioAssay, Sanford-Burnham Center for Chemical Genomics
